Reference: the supplement of paper PMC10849652
Of roughly 7,900 targets only a part is listed; those with a hit were picked by preference. About 0.6% of all pairs of compound and target were hits.

Compound: FC(F)(F)c1ccc(/C=C/c2nc(COc3ccc(CCCCn4ccnn4)cc3)co2)cc1 [mubritinib]
Experiment: log2 fold change, soluble protein after heating vs DMSO (PISA); higher = thermal stabilisation; K562 cells, 10 uM, 30 min; active = over 0.2 and 3.5 SD of the protein, either way, in both replicates (recomputed)
Procedure, shortened: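 Quantification of soluble protein used TMTpro 16plex LC-MS/MS, with channel sums equalised. Samples were the supernatant after 21,000xg for 90 min of pooled aliquots from K562 cells (2×10^6 cells/mL) treated with 10 μM compound for 30 min, heated for 3 min over 48°C-58°C, and extracted in PBS with 0.5% NP-40 at 4°C. Values, from duplicates, describe thermal stability against control samples on a log2 fold-change scale.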

UniProt Q86VX9, sequence (Q86VX9 whole entry, looked up): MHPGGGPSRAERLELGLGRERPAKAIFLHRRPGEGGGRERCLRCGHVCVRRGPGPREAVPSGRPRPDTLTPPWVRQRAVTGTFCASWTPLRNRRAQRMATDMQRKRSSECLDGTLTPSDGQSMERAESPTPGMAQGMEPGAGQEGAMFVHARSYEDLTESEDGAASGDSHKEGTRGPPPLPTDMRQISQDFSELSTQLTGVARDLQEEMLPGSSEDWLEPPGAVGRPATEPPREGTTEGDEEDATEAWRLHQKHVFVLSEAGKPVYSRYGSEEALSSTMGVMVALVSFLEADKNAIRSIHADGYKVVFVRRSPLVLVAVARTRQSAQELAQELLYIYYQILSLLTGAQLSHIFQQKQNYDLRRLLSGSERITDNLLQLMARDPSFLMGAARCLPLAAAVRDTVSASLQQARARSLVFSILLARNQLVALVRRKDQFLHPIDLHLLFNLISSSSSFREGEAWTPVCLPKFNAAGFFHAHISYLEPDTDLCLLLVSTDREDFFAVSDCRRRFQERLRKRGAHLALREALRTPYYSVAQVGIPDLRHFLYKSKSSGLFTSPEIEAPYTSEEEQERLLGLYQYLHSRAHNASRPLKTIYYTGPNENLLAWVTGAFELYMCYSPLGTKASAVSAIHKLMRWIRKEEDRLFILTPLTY
UniProt P04181, sequence (P04181 whole entry, looked up): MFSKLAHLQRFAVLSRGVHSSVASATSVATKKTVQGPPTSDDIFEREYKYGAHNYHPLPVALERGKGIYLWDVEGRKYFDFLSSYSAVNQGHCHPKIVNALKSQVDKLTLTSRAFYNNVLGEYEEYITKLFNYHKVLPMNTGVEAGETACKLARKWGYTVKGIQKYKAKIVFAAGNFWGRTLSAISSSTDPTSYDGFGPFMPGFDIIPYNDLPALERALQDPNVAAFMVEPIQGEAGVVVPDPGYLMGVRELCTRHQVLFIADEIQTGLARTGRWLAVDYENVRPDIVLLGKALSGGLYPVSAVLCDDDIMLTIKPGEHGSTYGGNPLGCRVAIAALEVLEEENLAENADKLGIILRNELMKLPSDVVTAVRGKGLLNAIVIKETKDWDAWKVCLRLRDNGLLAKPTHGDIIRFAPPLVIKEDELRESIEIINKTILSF
UniProt O60361, sequence (O60361 whole entry, looked up): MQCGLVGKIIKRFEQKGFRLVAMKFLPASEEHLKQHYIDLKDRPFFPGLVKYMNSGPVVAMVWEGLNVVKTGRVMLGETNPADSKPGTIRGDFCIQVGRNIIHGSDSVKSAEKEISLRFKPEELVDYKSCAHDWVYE
UniProt Q6N063, sequence (Q6N063 whole entry, looked up): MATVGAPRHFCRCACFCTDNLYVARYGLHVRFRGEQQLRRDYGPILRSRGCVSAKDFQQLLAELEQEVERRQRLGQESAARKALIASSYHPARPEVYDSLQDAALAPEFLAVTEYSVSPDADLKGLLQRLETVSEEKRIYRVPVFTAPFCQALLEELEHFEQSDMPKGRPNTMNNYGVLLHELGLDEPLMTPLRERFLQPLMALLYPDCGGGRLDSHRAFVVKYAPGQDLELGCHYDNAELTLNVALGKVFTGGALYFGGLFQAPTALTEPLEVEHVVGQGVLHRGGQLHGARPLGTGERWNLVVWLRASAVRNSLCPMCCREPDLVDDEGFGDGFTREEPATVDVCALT
UniProt Q9Y605, sequence (Q9Y605 whole entry, looked up): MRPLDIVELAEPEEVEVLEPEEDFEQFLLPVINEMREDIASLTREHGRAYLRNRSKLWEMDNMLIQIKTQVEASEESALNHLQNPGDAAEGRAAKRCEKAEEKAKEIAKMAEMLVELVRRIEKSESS
UniProt O43847, sequence (O43847 whole entry, looked up): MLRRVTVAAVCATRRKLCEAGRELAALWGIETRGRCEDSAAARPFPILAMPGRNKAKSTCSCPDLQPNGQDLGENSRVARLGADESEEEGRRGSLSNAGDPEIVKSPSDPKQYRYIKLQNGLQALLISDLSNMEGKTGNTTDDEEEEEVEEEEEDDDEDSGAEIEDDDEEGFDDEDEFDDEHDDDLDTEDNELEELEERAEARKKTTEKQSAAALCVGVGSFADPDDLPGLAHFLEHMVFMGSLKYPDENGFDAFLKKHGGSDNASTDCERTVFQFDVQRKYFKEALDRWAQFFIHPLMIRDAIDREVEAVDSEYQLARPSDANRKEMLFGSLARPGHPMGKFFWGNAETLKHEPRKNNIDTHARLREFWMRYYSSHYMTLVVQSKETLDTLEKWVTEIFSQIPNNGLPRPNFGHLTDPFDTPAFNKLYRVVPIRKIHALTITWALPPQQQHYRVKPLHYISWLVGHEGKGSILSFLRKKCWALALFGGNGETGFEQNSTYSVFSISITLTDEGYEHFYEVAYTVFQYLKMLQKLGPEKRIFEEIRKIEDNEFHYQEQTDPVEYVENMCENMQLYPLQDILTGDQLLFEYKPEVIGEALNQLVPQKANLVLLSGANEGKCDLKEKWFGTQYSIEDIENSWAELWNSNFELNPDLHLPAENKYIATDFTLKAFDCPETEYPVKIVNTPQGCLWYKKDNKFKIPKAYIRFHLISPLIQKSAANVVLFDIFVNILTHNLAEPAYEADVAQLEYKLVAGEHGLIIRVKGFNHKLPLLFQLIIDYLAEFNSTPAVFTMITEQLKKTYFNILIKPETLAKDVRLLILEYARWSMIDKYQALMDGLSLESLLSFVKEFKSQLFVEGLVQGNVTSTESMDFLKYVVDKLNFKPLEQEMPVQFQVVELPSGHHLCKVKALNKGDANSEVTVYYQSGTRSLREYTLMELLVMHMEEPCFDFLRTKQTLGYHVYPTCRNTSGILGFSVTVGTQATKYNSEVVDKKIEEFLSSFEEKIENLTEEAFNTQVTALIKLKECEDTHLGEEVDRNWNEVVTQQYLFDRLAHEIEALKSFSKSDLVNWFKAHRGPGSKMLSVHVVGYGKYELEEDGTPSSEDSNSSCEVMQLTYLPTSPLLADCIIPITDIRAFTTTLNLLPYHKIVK
UniProt Q15746, sequence (Q15746 whole entry, looked up): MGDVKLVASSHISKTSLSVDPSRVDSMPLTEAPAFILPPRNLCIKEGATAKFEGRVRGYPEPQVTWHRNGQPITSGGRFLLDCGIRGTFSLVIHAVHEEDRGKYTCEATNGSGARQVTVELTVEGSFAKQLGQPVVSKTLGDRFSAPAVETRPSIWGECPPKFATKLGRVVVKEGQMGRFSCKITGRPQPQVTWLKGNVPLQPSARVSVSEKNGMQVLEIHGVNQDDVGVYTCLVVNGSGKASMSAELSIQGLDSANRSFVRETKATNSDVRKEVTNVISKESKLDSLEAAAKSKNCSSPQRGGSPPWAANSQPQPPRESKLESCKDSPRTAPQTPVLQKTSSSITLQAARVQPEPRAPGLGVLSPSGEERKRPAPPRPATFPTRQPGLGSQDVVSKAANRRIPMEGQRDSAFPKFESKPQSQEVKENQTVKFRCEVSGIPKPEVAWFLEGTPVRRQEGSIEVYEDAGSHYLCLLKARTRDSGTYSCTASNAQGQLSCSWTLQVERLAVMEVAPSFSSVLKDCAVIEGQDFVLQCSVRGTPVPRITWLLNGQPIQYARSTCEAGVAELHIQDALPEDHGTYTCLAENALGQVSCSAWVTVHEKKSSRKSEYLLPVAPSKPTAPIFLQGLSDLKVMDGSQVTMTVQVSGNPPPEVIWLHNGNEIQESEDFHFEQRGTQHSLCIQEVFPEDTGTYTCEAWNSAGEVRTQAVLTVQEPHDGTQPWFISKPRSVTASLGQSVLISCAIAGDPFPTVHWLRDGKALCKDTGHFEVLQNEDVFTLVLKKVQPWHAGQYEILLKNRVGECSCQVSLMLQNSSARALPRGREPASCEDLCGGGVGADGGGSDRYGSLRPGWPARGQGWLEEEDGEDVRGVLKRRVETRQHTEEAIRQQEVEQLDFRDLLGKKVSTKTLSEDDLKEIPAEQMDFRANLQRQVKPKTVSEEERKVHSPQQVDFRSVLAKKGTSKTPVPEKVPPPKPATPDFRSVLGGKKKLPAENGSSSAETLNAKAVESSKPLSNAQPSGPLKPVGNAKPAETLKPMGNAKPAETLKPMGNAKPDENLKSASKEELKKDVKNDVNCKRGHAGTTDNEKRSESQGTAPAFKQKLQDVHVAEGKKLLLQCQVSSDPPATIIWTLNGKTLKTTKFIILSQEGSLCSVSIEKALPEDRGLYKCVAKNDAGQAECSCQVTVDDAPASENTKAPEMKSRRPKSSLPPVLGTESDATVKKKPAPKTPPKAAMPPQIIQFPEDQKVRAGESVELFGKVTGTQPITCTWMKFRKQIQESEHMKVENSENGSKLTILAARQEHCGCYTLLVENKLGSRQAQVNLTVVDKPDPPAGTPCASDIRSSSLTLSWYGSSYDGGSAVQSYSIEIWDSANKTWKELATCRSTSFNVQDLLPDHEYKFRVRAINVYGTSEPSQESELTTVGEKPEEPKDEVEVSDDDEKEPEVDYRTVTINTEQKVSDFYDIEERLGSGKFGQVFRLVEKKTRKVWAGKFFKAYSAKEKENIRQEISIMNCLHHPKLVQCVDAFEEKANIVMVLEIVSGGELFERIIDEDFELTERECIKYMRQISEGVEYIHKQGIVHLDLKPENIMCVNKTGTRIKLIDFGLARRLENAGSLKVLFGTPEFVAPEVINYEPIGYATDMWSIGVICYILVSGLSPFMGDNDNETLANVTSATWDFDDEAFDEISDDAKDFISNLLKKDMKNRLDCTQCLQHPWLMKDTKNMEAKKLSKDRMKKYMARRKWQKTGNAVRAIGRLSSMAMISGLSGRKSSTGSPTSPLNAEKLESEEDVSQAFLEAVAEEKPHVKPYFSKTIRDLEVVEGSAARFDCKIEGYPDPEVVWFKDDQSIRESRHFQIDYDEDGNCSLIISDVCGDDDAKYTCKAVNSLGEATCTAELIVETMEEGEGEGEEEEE
UniProt Q9BS92, sequence (Q9BS92 whole entry, looked up): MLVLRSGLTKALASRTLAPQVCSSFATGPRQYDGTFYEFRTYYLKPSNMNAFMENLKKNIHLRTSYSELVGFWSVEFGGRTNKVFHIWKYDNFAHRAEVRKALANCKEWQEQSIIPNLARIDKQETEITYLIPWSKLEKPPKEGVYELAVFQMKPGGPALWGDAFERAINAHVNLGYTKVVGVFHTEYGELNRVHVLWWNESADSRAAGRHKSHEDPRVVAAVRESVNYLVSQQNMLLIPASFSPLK

Target | log2 fold change
NIPSNAP3B (UniProt Q9BS92) | 0.083 (inactive)
NFYB (UniProt P25208) | 0.127 (inactive)
MYLK (UniProt Q15746) | 0 (inactive)
NAP1L1 (UniProt B7Z9C2) | 0.049 (inactive)
NAGPA (UniProt Q9UK23) | -0.091 (inactive)
NNMT (UniProt P40261) | 0.094 (inactive)
NKAP (UniProt Q8N5F7) | -0.169 (inactive)
MMADHC (UniProt Q9H3L0) | -0.005 (inactive)
OGFOD2 (UniProt Q6N063) | 0.092 (inactive)
OVCA2 (UniProt Q8WZ82) | -0.231 (inactive)
NUP160 (UniProt Q12769) | -0.042 (inactive)
NPM3 (UniProt O75607) | -0.035 (inactive)
P4HA2 (UniProt O15460) | -0.059 (inactive)
NA, A0A494C071 | 0.094 (inactive)
MOB2 isoform 3 (UniProt Q70IA6) | -0.108 (inactive)
MT-ND2 (UniProt P03891) | -0.01 (inactive)
NRDC isoform 2 (UniProt O43847) | 0.088 (inactive)
MRFAP1 (UniProt Q9Y605) | -0.075 (inactive)
NCBP2AS2 (UniProt Q69YL0) | 0.006 (inactive)
OAT (UniProt P04181) | 0.002 (inactive)
MON1A (UniProt Q86VX9) | -0.012 (inactive)
NDFIP1 (UniProt Q9BT67) | -0.024 (inactive)
NME2P1 (UniProt O60361) | 0.073 (inactive)
MOB3B (UniProt Q86TA1) | 0.109 (inactive)
